AT treatment: potential ataxia-telangiectasia treatment | F2112 A-T fibroblasts, KAP-1 phosphorylation AlphaLISA; neocarzinostatin DNA damage 30 min before lysis | Potency, µM (top dose mostly 57.5 µM), for inactives: at the top dose activation, most hits filed as activators | hit rate 0.19% among 320,000; further: potency means the concentration at half of the fitted maximal effect; % of control where 0% means no effect; nearly all actives have a fitted effect of over 45% in size
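hTERT-immortalized A-T patient fibroblasts (F2112), 500 cells/well in OPTI-MEM, 1% FBS, got compounds for 60 min, then NCS for 30 min at 37C. Lysates were then assayed for phospho-KAP-1 by AlphaLISA (anti-pKAP1 donor, anti-KAP1 acceptor beads), 6 hr at 25C.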
TRPV1 PAM: potentiators of human vanilloid receptor 1 (TRPV1); potentiation, % at 8.33 µM; TRPV1-expressing cells, Fluo-8 calcium influx, capsaicin EC20 potentiation; hit rate 0.02% among 320,000; Q8NER1; in the data active means potentiation above about 80%; inconclusive means between about 30% and that limit; further: 0% is about no effect
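Fluo-8 calcium influx in TRPV1-expressing cells, kinetic read (ex 480/em 520 nm). Compound added and read 3 min for agonist activity, followed by capsaicin at EC20 final and 2 min further read for enhancement.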
TRPV1 agonist: agonists of human vanilloid receptor 1 (TRPV1) | Q8NER1 | TRPV1-expressing cells, Fluo-8 calcium influx, agonist mode | activation, % at 8.33 µM | hit rate 0.19% among 320,000 | AID 540275; in the data active means activation above about 80%; inconclusive means between about 30% and that limit; further: 0% is about no effect
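Cells expressing TRPV1 were dye-loaded with Fluo-8 and read kinetically: 10 s baseline, 3 min after compound (agonist portion), then 2 min after EC20 capsaicin (allosteric enhancer portion). Calcium-bound dye fluorescence at 480/520 nm.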
TRPML1 agonist: activates the human TRPML1 channel; TRPML1-expressing cells, Ca2+ dye fluorescence, FDSS; activation, % (no concentration beside the values); hit rate 0.12% among 410,000; in the data active means activation above about 50%; inconclusive means mostly about 30% to 49%; further: 0% is about no effect
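Kinetic FDSS Ca2+ read in Tet-induced TRPML1-DL cells (ABD Ca8 dye plus quencher, 45-90 min RT loading): baseline, then compound, then 110 s agonist window; EC80 agonist 54-4 at 4uM final added afterwards for a 110 s antagonist window.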
TRPML1 blocker: inhibitors of human TRPML1 channel | AID 624415 | Q9GZU1 | hit rate 0.02% among 390,000 | activity change, negative = inhibition, % (test concentration not listed) | TRPML1-inducible cells, Ca2+ dye fluorescence, FDSS; stronger effect = lower value; inhibition of EC80 agonist-evoked calcium signal; in the data active means activity change below about -50%; inconclusive means between about -30% and that limit;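 further: stimulus is agonist 54-4 at its EC80 concentration; on the % scale 0 is the no-effect control and ±100 the full control effect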
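Tet-induced TRPML1-DL cells loaded with Ca8 no-wash calcium dye were read kinetically on FDSS. Compound addition was followed by EC80 agonist 54-4 (4 uM final); inhibition was read over 110 s.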
RGS4 inh: inhibitors of human regulator of G protein signaling 4 | P49798 | Transcreener GDP fluorescence polarization, RGS4-accelerated GTP hydrolysis | Potency, µM (doses to about 114 µM), without a hit: top-dose activity change, negative = inhibition, actives largely listed as inhibitors | hit rate 0.039% among 390,000; further: potency means the concentration at half of the fitted maximal effect; on the % scale 0 is the no-effect control and ±100 the full control effect; nearly all actives have a fitted effect of over 75% in size
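MLSMR compounds (23 nl, pin-transferred) preincubated 10 min at room temperature with a 500nM (2x) first reagent, then RGS4 at 900nM (2x) plus Transcreener GDP mix added; fluorescence polarization (620/688 nm) read before and after 90 min at 30 °C.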
Starred values were filed as active, the others as inactive; i = inactive; ? = inconclusive; . = no result shown; [ ] = another dose, or the depositor's remark. Rows were chosen to be rich in hits. Some 0.5% of all compounds tested hit in one or more screens of this group. Unless noted, the call rests on the fitted dose curve; in most records, active means well fitted curve in the direction sought with a large enough effect; inconclusive means small, poorly fitted or top-dose-only effect, or another doubt; inactive means no such curve, though single readings can be large; an effect the other way counts as inactive or inconclusive.

SMILES	AT treatment	TRPV1 PAM	TRPV1 agonist	TRPML1 agonist	TRPML1 blocker	RGS4 inh
Cc1ccc(-n2ncc(C(=O)N3CCN(C4CCCCC4)CC3)c2C2CCN(C(=O)OC(C)(C)C)CC2)cc1C	.	.	.	69*	-15	-10%
COc1ccc2nc(N3CCCC3)c(C#N)cc2c1	.	0	21	14	-8	4%
Cc1cc(C)nc(/N=C(\N)Nc2ccc(SC(F)F)cc2)n1	-32%	-22	16	54*	-13	0%
CCn1c(SCc2cccc(F)c2)nnc1-c1cccnc1	0%	-5	-1	0	46	0%
O=c1c(-c2nc3ccccc3s2)cccn1Cc1ccccc1	?	.	.	-1	5	-42%
CCCCC/C=C\C[C@H](O)/C=C/C=C\C/C=C\CCCC(=O)O	.	.	.	.	.	i
CCC(C)(C)c1ccc(OCC(=O)Nc2ccncc2)cc1	0%	-7	90*	0	14	-23%
COc1ccc(OC)c(-c2c3cc(O)c(=O)cc-3oc3cc(O)c(O)cc23)c1	0%	-7	14	147*	1	?
Cc1ccc(/C=N/NC(=O)Cn2nnc(N)n2)cc1	25µM*	-19	1	1	16	0%
CCOc1ccc(-n2c(C)cc(/C=N/N(C)C)c2C)cc1	-3%	-3	4	0	-11	-11%
C/C(=C\C=C(C#N)C#N)c1cc(C#N)c(N)o1	-1%	2	10	54*	3	-20%
O=C(CP(=O)(c1ccccc1)c1ccccc1)N1CCCCC1	-3%	28	9	0	-2	28%
C=CCN1C(=O)/C(=C/C(=O)OC)S/C1=N\NC(=O)c1ccccc1	10µM*	12	3	0	-13	-20%
CCN(CC(=O)Nc1ccc(NC(C)=O)cc1)C(=O)Cc1coc2cc(C)c(C)cc12	1%	29	3	0	24	-18%
Cn1c(=O)c(N)c2c3c(c(Br)ccc31)C(=O)c1ccccc1-2	-14%	.	.	27	-20	-25%
CNC(=S)N(CCO)Cc1cc2cc3c(cc2[nH]c1=O)OCCO3	2.8µM*	14	0	1	-8	-27%
CCC(=O)Nc1ccc(NC(=O)c2ccc3c(c2)OCO3)cc1	-1%	4	-1	1	-5	-5%
CCN(CC)c1ccc(/C=C/c2ccccn2)cc1	.	.	.	27	.	.
O=C(NNCc1ccccc1)c1ccccc1	.	.	.	0	-4	9%
C#CCOCCOCCOCCNc1nc(N2CCN(C(=O)C([C@@H](C)CC)n3cc(C(N)Cc4ccc(O)cc4)nn3)CC2)nc(N2CCN(C(=O)[C@H](CCC(=O)O)n3cc(C(N)[C@H](C)CC)nn3)CC2)n1 (stereo partly specified)	3%	2	-2	-1	-8	-11%
CC(Oc1ccc(Cl)cc1)C(=O)Nc1ccccc1N1CCOCC1 (stereo unspecified)	20%	.	.	74*	-5	-6%
CC(CCc1ccccc1)NC(=O)CSc1cccc[n+]1[O-] (stereo unspecified)	18%	0	-1	0	-4	7%
CC(C)(C)OC(=O)[C@H](CCCCN)NC(=O)c1nc[nH]c1C(=O)NCCCCCN	-3%	7	0	0	-13	-13%
O=C1c2ccccc2-c2onc3ccc(N4CCCC4)c1c23	-7%	-8	?	?	33	?
COc1cc(C2C(C#N)=C(N)N(Nc3ccccc3)C3=C2C(=O)CC(C)(C)C3)ccc1OCc1cccc(F)c1 (stereo unspecified)	-3%	3	0	2	-16	-6%
C=CCn1c(C)cc(C2=NNC(=Nc3ccc(C)cc3)SC2)c1C	-3%	11	-2	0	10	-1%
Cc1ccc2c(c1)c1c3n2CCN(C(=O)c2ccc(C(F)(F)F)cc2)C3CCC1 (stereo unspecified)	.	.	.	56*	-28	9%
Cc1cc(C)n(-c2nc(NCCN(C)C)c3c4c(sc3n2)CCCC4)n1	40µM*	19	2	-1	-11	?

Screening data deposited in PubChem by National Center for Advancing Translational Sciences (NCATS).
